Assay outcomes: PubChem, several laboratories
Rows were chosen to be rich in hits. Some 4.6% of all compounds tested hit in one or more screens of this group.
HSF1 inh – HSF1 inhibition | activity change, negative = inhibition, % at 7.5 µM (by protocol) | actives 0.77% (n = 300,000) | NIH3T3-HGL HSE-luciferase, MG132-induced, luminescence 8 h; stronger effect = lower value | AID 2098;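 active = more than half of replicate wells show activity change below -50%, luminescence cut by over half; inconclusive = some wells, but at most half, below -50%; inactive = no replicate well below -50%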;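 also: luciferase reports HSF-1 transcriptional activity via heat shock element; 0% = median of DMSO wells and -100% = zero luminescence signal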
FXN GAA850 act – frataxin GAA850 promoter activation; HEK293 lucGAA850 FXN promoter luciferase reporter, 24 h; percent of 10 µM SAHA response; activation, % at 6 µM; actives 0.56% (n = 360,000); AID 540364;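 active = activation above the average of all compounds screened plus 3 SD, cutoff fixed separately per campaign, cut at about 7.5% in these data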;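 also: 0% = DMSO wells and 100% = 10 µM SAHA wells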
AHR act – activates the human aryl hydrocarbon receptor; actives 2.5% (n = 320,000); activation, % at 5 µM; AHR-responsive luciferase reporter cells, luminescence; P35869; in the data active = activation above about 47%;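 also: 0% = vehicle wells and 100% = reference agonist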
Target sequence (P35869 whole entry, looked up): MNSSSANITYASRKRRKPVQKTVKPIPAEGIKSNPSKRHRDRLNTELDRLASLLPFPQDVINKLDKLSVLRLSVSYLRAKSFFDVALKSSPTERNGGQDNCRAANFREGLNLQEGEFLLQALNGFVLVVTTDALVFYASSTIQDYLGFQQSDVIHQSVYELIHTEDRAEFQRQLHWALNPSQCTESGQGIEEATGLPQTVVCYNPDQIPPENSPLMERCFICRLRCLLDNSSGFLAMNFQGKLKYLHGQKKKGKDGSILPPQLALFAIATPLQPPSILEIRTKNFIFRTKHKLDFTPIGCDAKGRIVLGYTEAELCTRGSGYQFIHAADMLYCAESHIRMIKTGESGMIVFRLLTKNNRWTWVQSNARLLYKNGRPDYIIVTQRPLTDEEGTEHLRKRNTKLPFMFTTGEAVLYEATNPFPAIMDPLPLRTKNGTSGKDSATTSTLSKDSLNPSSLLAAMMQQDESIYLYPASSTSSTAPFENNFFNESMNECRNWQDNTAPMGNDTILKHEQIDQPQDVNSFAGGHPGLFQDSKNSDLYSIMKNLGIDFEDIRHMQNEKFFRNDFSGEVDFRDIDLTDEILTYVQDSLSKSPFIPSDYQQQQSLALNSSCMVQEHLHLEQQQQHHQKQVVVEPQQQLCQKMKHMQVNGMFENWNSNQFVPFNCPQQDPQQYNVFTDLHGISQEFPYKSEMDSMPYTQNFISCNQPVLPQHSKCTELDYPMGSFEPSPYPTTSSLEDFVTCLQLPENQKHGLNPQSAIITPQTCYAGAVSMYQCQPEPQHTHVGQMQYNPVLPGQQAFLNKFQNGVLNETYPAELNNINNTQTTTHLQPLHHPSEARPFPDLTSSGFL
HSF1 activator – increases HSF-1 driven luciferase reporter signal; NIH3T3-HGL HSF-1 luciferase reporter, MG132, 8 h; 100% = twice DMSO control signal; activation, % at 9 µM; actives 1.7% (n = 300,000);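 active = mean replicate activation of at least 50% with a set share of replicates each reaching 50%; inconclusive = only one of those two conditions met; inactive = mean below 50% and too few replicates reaching it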;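 also: 0% = median of the neutral control wells and 100% = twice that signal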
GAA30 FXN cntr – activates GAA30 frataxin promoter, counter-screen for GAA850 activators; AID 588350; HEK293 lucGAA30 FXN promoter luciferase, 24 h; DMSO = 0%, 5 µM ipriflavone = 100%; activation, % at 6 µM; shares compounds with FXN GAA850 act; actives 66% (n = 1,900);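 active = mean activation above the mean of solvent-only control wells plus 3 SD, cut at about 22% in these data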;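 also: counterscreen of GAA850 promoter hits where activity marks nonselective or luminescence artifacts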
GAA850 confirm – GAA850 FXN promoter activation confirmation | activation, % at 6 µM | shares compounds with FXN GAA850 act | AID 588351 | HEK293 lucGAA850 FXN promoter luciferase reporter, 24 h; 100% = activation by SAHA | actives 86% (n = 1,900);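 active = mean activation above a set limit taken from the primary screen, cut at about 8% in these data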;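 also: 0% = DMSO wells and 100% = 10 µM SAHA wells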
An asterisk follows results filed as active; ? = inconclusive; . = not tested or not shown.

SMILES	HSF1 inh	FXN GAA850 act	AHR act	HSF1 activator	GAA30 FXN cntr	GAA850 confirm
CC(C)OC(=O)CSc1nnc(-c2ccccn2)n1C	1	0	-6	-4	.	.
COc1ccc2sc(-c3ccc(N(C)C)cc3)c(C#CC(C)(C)O)c2c1	.	6	28	.	.	.
COc1cccc(C(=O)Oc2ccccc2/C=C\C(=O)c2cc3ccccc3o2)c1	129	7.8*	.	131*	95*	45*
CN1C(=O)N(CC(=O)Nc2cccc(S(=O)(=O)N(C)c3ccccc3)c2)C(=O)C12CCCCC2	.	0	.	.	.	.
COC(=O)c1c(-c2ccccc2)csc1NC(=O)c1ccco1	35	11*	-1	74*	110*	45*
Cc1cccc(CSc2cccc3cccnc23)c1	232	25*	45	288*	-69	-13
O=C(NCc1ccc2c(c1)OCO2)c1ccc(Br)o1	0	5	12	-18	.	.
Cc1ccnc(Nc2nc(-c3ccc(O)c(O)c3)cs2)c1	2	17*	55*	33	91*	42*
CCCCOC(=O)/C=C/c1ccc(OC(=O)OC)c(OC(=O)OC)c1	-1	10*	1	15	63*	32*
COc1ccccc1CCNC(=O)c1cc(-c2ccccn2)nc2ccc(Br)cc12	1	.	4	-13	.	.
CN(C)c1ccc(NC(=S)c2ccccn2)cc1	-41	-12	0	-36	.	.
COc1ccccc1Oc1coc2cc(OCC(N)=O)ccc2c1=O	-3	2	-1	-7	.	.
CCCc1ccc(OCc2ccc(C(=O)N3CCSCC3)o2)cc1	11	7.6*	8	16	100*	38*
CC[C@]1(C(=O)OC)[C@H]2C(=O)N(Cc3ccccc3)C(=O)[C@H]2[C@H]2CN=C(SCc3ccc(C)cc3)N21	.	13*	.	.	34*	14*
O=C1c2ccccc2C(=O)N1CCc1c[nH]c2ccccc12	15	9.0*	14	43	88*	37*
O=C(CN(Cc1ccccc1)C(=O)CCC(=O)Nc1nccs1)NCc1ccccc1	0	0	2	-5	.	.
CCN(c1ccccc1)c1nc2ccsc2c(=O)s1	.	5	-1	.	.	.
CC1=CC(=O)c2ccccc2C1=O	-2	-2	22	3	.	.
COc1ccc(CNC(=O)C2CCCN(S(=O)(=O)c3ccc(Br)s3)C2)cc1 (stereo unspecified)	13	1	3	14	.	.
Cc1ccnc(NC(=O)Cc2ccc(-c3ccccc3)cc2)c1	72	7.9*	22	78*	101*	46*
Cc1cc(C(=O)N/N=C/c2ccc(Cl)c([N+](=O)[O-])c2)c(C)n1-c1ccc(F)cc1	1	9.1*	13	24	-3	12*
CC(C)(C)n1nc(-c2ccc(F)cc2)c2c(N)ncnc21	-33	12*	-1	-35	54*	12*
CCN(C[C@H]1N[C@@](C)(C(=O)OC)[C@H]2C(=O)N(Cc3ccccc3)C(=O)[C@@H]12)C(=O)Nc1ccc(C)cc1	.	16*	0	.	28*	12*
COc1ccccc1C(=O)Nc1ccc2c(c1)nc1n2CCSC1	.	8.0*	12	.	98*	27*
O=C(Nc1ccc(Nc2ccccc2)cc1)c1ccccc1	15	.	-5	32	.	.
SMILES	HSF1 inh	FXN GAA850 act	AHR act	HSF1 activator	GAA30 FXN cntr	GAA850 confirm
O=C(Nc1ccc(Cl)cc1)C1CC(=O)n2c(nc3ccccc32)N1 (stereo unspecified)	-7	0	0	-7	.	.
CCc1nnc(NC(=O)c2nc(S(=O)(=O)Cc3ccccc3)ncc2Cl)s1	-18	-10	2	-36	.	.
COC(=O)C1=CN(C(C)c2ccccc2)C=C(C(=O)OC)C1c1cc(OC)c(OC)c(OC)c1 (stereo unspecified)	17	1	4	15	.	.
COc1ccc(OC)c(NC(=O)C2C3C=CC(C3)C2C(=O)NCc2ccccn2)c1 (stereo unspecified)	23	-1	0	46	.	.
O=C(Nc1cccc([N+](=O)[O-])c1)c1cc2ccccc2cc1O	2	-8	24	1	.	.
CCOC(=O)CNc1c(-c2ccc(OC)cc2)nc2ccc(Cl)cn12	29	8.0*	9	33	92*	25*
O=[N+]([O-])c1ccc(N/N=C/c2cccc(O)c2O)cc1	12	15*	3	25	77*	40*
CC(=O)CCCCn1c(=O)c2c(ncn2C)n(C)c1=O	-7	1	-4	-10	.	.
Cc1cccc(-n2cc(-c3ccccc3)c3c(=O)[nH]cnc32)c1	9	8.9*	15	25	23*	11*
CCC(CC)C(=O)N(C)c1c(C)nc2c(OCc3cccc(Cl)c3)cccn12	.	-3	.	.	.	.
O=C(/C=C/c1ccc(O)c(O)c1)c1ccccc1O	76	13*	-5	92*	75*	35*
C/C(=N\NC(=O)c1sccc1C)c1ccncc1	19	8.2*	21	28	82*	32*
Oc1csc(Cc2nc(-c3ccc4ccccc4c3)cs2)n1	-2	10*	83*	20	63*	43*
CN(C)Cc1ccc(-c2nc3cccc4c3n2CCNC4=O)cc1	-5	7.8*	12	-3	25*	50*
O=C(Cc1ccc([N+](=O)[O-])cc1)NCc1ccncc1	-1	3	1	3	.	.
COC(=O)c1ccc(CSC2=NC[C@@H]3[C@@H]4C(=O)N(C)C(=O)[C@@H]4[C@](Cc4ccccc4)(C(=O)OC)N23)cc1	.	-1	.	.	.	.
O=C(Cc1ccccc1)NC1CCCCC1	.	0	.	.	.	.
O=c1[nH]c(=O)n(C2OC(CO)C(O)C2O)cc1F (stereo unspecified)	.	19*	.	.	7	78*
Fc1ccc(N2CCN(c3cnc4ccccc4n3)CC2)cc1	34	7.9*	8	34	106*	41*
CC[C@]1(C(=O)OC)[C@H]2C(=O)N(Cc3ccccc3)C(=O)[C@H]2[C@H]2CN=C(SCc3ccc(C(=O)OC)cc3)N21	.	9.5*	.	.	14	11*
COc1ccc(-c2noc(-c3ccoc3C)n2)cc1OC	16	7.8*	3	41	96*	33*
COC(=O)c1c(-c2cccs2)csc1NC(=O)c1cccnc1	.	9.8*	-3	.	69*	26*
COc1cccc(N=CC2=C(O)CCCC2=O)c1	8	0	5	21	.	.
Cc1cc(C(=O)Nc2ccc(Cl)cc2)n(-c2ccccc2)n1	4	1	11	11	.	.
CC(=O)Nc1ccc(C=NNc2nnc(NN=Cc3ccc(NC(C)=O)cc3)c3ccccc23)cc1	.	-7	.	.	.	.
c1csc(CSc2nc3ccccc3s2)c1	31	7.7*	26	56*	122*	39*
Cc1[nH][nH]c(=O)c1C(c1ccc(N(C)C)c(Br)c1)c1c(C)[nH][nH]c1=O	8	1	2	25	.	.
